Source: PubChem BioAssay (NCI)
About 79,000 compounds went through this panel and 15% of them were active in at least one assay; those are over-represented in the sample as a whole. Values without a mark were called inactive. The source made the active and inactive calls. No stated cut-off is given here; in the data, active means growth inhibition above about 70%; inactive means the rest.

Experiments:
[1] = NCI Yeast Anticancer Drug Screen. Data for the rad50 strain (AID 155);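 further: 0% = growth of vehicle-only cultures of the same strain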; settings: S. cerevisiae rad50 strain growth inhibition, stronger effect = higher value
How it was run: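 Genetically altered yeast (DNA repair pathway); compound treatment; growth inhibition vs vehicle ctrl.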

[2] = NCI Yeast Anticancer Drug Screen. Data for the mec2-1 strain (AID 157); settings: S. cerevisiae mec2-1 strain, stronger effect = higher value
How it was run: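 Strain: mec2-1 (DNA repair/cell cycle alteration). Compound exposure, then growth measured; inhibition expressed relative to vehicle.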

[3] = NCI Yeast Anticancer Drug Screen. Data for the sgs1 mgt1 strain (AID 161);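 further: 0% = growth of cultures given vehicle only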; settings: S. cerevisiae sgs1 mgt1 strain, stronger effect = higher value
How it was run: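 Test agents were incubated with a DNA-repair-mutant yeast strain. Growth was then read and compared against vehicle-treated controls.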

[4] = NCI Yeast Anticancer Drug Screen. Data for the cln2 rad14 strain (AID 165);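 further: 0% = growth equal to vehicle treated cultures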; settings: S. cerevisiae cln2 rad14 strain, stronger effect = higher value
How it was run: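 Compounds are applied to the cln2 rad14 yeast strain, and growth is then compared with that of vehicle-treated cultures to give inhibition.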

[5] = NCI Yeast Anticancer Drug Screen. Data for the bub3 strain (AID 167); settings: S. cerevisiae bub3 mutant strain, stronger effect = higher value
How it was run: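 Yeast carrying a defined mutation is treated with each compound, and growth is compared with that of vehicle-exposed cells to give inhibition.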

[6] = NCI Yeast Anticancer Drug Screen. Data for the mlh1 rad18 strain (AID 175); settings: S. cerevisiae mlh1 rad18 strain growth inhibition, stronger effect = higher value
How it was run: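 Read-out is yeast growth inhibition, calculated against vehicle-only controls. The compound was applied to a strain engineered with DNA damage repair alterations.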

[7] = at 5.0 µM (retest, dose inferred, filed as 0.5)
[8] = at 50.0 µM (retest, dose inferred, filed as 5.0)

Row | Structure (SMILES) | growth inhibition [1, 7] | growth inhibition [1, 8] | growth inhibition ([1]; at 50.0 µM) | growth inhibition [2, 7] | growth inhibition [2, 8] | growth inhibition ([2]; at 50.0 µM) | growth inhibition [3, 7] | growth inhibition [3, 8] | growth inhibition ([3]; at 50.0 µM) | growth inhibition [4, 7] | growth inhibition [4, 8] | growth inhibition ([4]; at 50.0 µM) | growth inhibition [5, 7] | growth inhibition [5, 8] | growth inhibition ([5]; at 50.0 µM) | growth inhibition [6, 7] | growth inhibition [6, 8] | growth inhibition ([6]; at 50.0 µM)
1 | CC(C)N1C(=O)c2ccccc2S1(Cl)c1ccccc1 (configuration not stated) | 2% | 0% | 97.5% (active) | -6% | 6% | 96.8% (active) | 4% | -3% | 94.5% (active) | -2% | 2% | 88.2% (active) | -7% | -6% | 98.5% (active) | -2% | 4% | 98.3% (active)
2 | COC1=C(NC(C)=O)C(=O)c2nc(-c3nc(C(=O)O)c(C)c(-c4ccc(OC)c(OC)c4O)c3N)ccc2C1=O | 59% | 93% (active) | 78.4% (active) | 28% | 79% (active) | 69.7% | 43% | 92% (active) | 68.7% | 38% | 90% (active) | 57.1% | 15% | 70% (active) | 55.8% | 48% | 89% (active) | 87% (active)
3 | CC(=O)Oc1cccc2c1C(=O)C(Br)(Br)CCC2 | 91% (active) | 99% (active) | 92.1% (active) | 100% (active) | 99% (active) | 87% (active) | 92% (active) | 99% (active) | 88.5% (active) | 52% | 99% (active) | 89.4% (active) | 99% (active) | 99% (active) | 90% (active) | 99% (active) | 99% (active) | 93.2% (active)
4 | S=c1[nH]c(-c2ccccc2)cs1 | -2% | 77% (active) | 79.5% (active) | 0% | 71% (active) | 85.1% (active) | 0% | 83% (active) | 92% (active) | -15% | 73% (active) | 80.2% (active) | -24% | 89% (active) | 74% (active) | 1% | 89% (active) | 89.5% (active)
5 | COc1ccc(N=N/N=c2\sc3cc(Cl)ccc3n2C)cc1 | 29% | 57% | 36.9% | 18% | 43% | 6.15% | 21% | 42% | -30.4% | 28% | 56% | 30.4% | 21% | 62% | 5% | 28% | 63% | 38.2%
6 | CC(C)C1=CC2=CCC3C(C)(C(=O)O)CCCC3(C)C2CC1 (configuration not stated) (tested in a mixture with another compound) | -8% | 80% (active) | 75.5% (active) | -16% | 96% (active) | 75.7% (active) | -13% | 88% (active) | 75.5% (active) | -17% | 85% (active) | 88.5% (active) | -14% | 88% (active) | 89.5% (active) | -3% | 92% (active) | 88.8% (active)
7 | CN(C)CC/C(=N\Nc1ccc([N+](=O)[O-])cc1)c1ccccc1 | 12% | 65% | 99.5% (active) | 8% | 86% (active) | 84.4% (active) | 29% | 96% (active) | 99.2% (active) | 1% | 62% | 98.8% (active) | 8% | 98% (active) | 99.7% (active) | 19% | 97% (active) | 98.5% (active)
8 | CC(C)(C)c1ccc2c(c1)C(O)(c1ccccc1)C1OC1(C(C)(C)C)C2=O (configuration not stated) | 10% | 85% (active) | 96.2% (active) | 9% | 82% (active) | 94.5% (active) | 16% | 82% (active) | 79.3% (active) | 4% | 87% (active) | 91.7% (active) | -3% | 88% (active) | 94.7% (active) | 31% | 91% (active) | 93.2% (active)
9 | CN(Cc1cc(C(C)(C)C)cc(Br)c1O)Cc1cc(C(C)(C)C)cc(Br)c1O | 2% | 24% | 72% (active) | -2% | 91% (active) | 86.2% (active) | -9% | 64% | 58.8% | -11% | 87% (active) | 89.5% (active) | -11% | 71% (active) | 81.3% (active) | -8% | 84% (active) | 61.1%
10 | CC1OC(OC2C(Oc3c(-c4ccc(O)c(O)c4O)oc4cc(O)ccc4c3=O)OC(CO)C(O)C2O)C(O)C(O)C1O (configuration not stated) | -4% | -8% | 22.9% | -5% | 0% | -5.3% | -5% | 1% | -7.95% | 7% | 0% | -8.85% | -1% | 0% | 3.25% | -5% | -6% | -10.7%
11 | COc1ccc(NNC(=O)c2ccccc2)cc1 | 29% | 97% (active) | 96.3% (active) | 9% | 95% (active) | 97.5% (active) | 13% | 98% (active) | 96.3% (active) | 3% | 97% (active) | 96.8% (active) | -9% | 98% (active) | 98.2% (active) | 13% | 98% (active) | 97.7% (active)
12 | CN(C)CCNC(=O)c1cccc2ccc(-c3ccc(-c4ccccc4)cc3)nc12 | 4% | 99% (active) | 99.2% (active) | -1% | 98% (active) | 99.6% (active) | -1% | 99% (active) | 99.2% (active) | 1% | 99% (active) | 98.5% (active) | -41% | 99% (active) | 99.1% (active) | 0% | 99% (active) | 99.4% (active)
13 | COc1cc(C/C(=C/c2ccc(OC)c3occc23)[N+](=O)[O-])cc(OC)c1OC | 18% | 100% (active) | 70.6% (active) | 29% | 100% (active) | 82.8% (active) | 31% | 99% (active) | 82.9% (active) | 4% | 99% (active) | 64.8% | 12% | 97% (active) | 60.7% | 23% | 100% (active) | 87.2% (active)
14 | O=C1C=CC(=Nc2cccc3c2-c2ccccc2C3)O1 | 98% (active) | 99% (active) | 99.6% (active) | 99% (active) | 99% (active) | 99.6% (active) | 99% (active) | 99% (active) | 99.7% (active) | 88% (active) | 99% (active) | 99.4% (active) | 99% (active) | 99% (active) | 99.7% (active) | 99% (active) | 99% (active) | 85.6% (active)
15 | Oc1c(C(O)(c2ccccc2)c2ccc3ccccc3c2O)ccc2ccccc12 | 17% | 81% (active) | 84.8% (active) | 3% | 81% (active) | 84.4% (active) | 13% | 76% (active) | 79.4% (active) | 9% | 96% (active) | 82.5% (active) | 21% | 95% (active) | 89.2% (active) | 9% | 85% (active) | 86.9% (active)
16 | Cc1[nH]nc(-c2cccnc2)c1N=NN1CCOCC1 | -4% | 70% (active) | 64% | 7% | 79% (active) | 97.5% (active) | -5% | 98% (active) | 96% (active) | -2% | 80% (active) | 58.5% | -3% | 99% (active) | 5.35% | -3% | 77% (active) | 98% (active)
17 | O=C1/C(=C/c2ccc3c(c2)OCO3)Sc2scc(-c3ccc(O)c(O)c3)[n+]21 | 25% | 98% (active) | 83.8% (active) | 33% | 99% (active) | 88.3% (active) | 67% | 98% (active) | 91% (active) | 26% | 98% (active) | 89.4% (active) | 97% (active) | 98% (active) | 88.5% (active) | 27% | 99% (active) | 90.8% (active)
18 | Oc1cc(Cl)cc2cc(Cl)cnc12 | 99% (active) | 99% (active) | 86.6% (active) | 96% (active) | 98% (active) | 91.2% (active) | 98% (active) | 98% (active) | 84.8% (active) | 97% (active) | 96% (active) | 87.7% (active) | 98% (active) | 99% (active) | 87.8% (active) | 98% (active) | 99% (active) | 82.3% (active)
19 | COc1cc(CNC(=O)CCCCCCCCCCSC#N)ccc1O | 6% | 59% | 82.1% (active) | 5% | 43% | 85.2% (active) | 7% | 77% (active) | 83.6% (active) | 1% | 76% (active) | 81% (active) | 0% | 82% (active) | 86.7% (active) | 20% | 73% (active) | 81.2% (active)
